For 69 compounds, Potency results are on record in ChEMBL document CHEMBL1201862, “PubChem BioAssay data set” (2004).

The campaign covered roughly 400,000 compounds. About 2,100 (0.53%) were called active. Inconclusive results (about 14%) are left out. How the calls were made is not given here. The entries come from a sample that favours actives as a whole.

The target in the assay is Ataxin-2 (Homo sapiens) (UniProt Q99700). Briefly: qHTS for Inhibitors of ATXN expression. In kind it is functional.
Ataxin-2 (Homo sapiens), sequence (Q99700 whole entry): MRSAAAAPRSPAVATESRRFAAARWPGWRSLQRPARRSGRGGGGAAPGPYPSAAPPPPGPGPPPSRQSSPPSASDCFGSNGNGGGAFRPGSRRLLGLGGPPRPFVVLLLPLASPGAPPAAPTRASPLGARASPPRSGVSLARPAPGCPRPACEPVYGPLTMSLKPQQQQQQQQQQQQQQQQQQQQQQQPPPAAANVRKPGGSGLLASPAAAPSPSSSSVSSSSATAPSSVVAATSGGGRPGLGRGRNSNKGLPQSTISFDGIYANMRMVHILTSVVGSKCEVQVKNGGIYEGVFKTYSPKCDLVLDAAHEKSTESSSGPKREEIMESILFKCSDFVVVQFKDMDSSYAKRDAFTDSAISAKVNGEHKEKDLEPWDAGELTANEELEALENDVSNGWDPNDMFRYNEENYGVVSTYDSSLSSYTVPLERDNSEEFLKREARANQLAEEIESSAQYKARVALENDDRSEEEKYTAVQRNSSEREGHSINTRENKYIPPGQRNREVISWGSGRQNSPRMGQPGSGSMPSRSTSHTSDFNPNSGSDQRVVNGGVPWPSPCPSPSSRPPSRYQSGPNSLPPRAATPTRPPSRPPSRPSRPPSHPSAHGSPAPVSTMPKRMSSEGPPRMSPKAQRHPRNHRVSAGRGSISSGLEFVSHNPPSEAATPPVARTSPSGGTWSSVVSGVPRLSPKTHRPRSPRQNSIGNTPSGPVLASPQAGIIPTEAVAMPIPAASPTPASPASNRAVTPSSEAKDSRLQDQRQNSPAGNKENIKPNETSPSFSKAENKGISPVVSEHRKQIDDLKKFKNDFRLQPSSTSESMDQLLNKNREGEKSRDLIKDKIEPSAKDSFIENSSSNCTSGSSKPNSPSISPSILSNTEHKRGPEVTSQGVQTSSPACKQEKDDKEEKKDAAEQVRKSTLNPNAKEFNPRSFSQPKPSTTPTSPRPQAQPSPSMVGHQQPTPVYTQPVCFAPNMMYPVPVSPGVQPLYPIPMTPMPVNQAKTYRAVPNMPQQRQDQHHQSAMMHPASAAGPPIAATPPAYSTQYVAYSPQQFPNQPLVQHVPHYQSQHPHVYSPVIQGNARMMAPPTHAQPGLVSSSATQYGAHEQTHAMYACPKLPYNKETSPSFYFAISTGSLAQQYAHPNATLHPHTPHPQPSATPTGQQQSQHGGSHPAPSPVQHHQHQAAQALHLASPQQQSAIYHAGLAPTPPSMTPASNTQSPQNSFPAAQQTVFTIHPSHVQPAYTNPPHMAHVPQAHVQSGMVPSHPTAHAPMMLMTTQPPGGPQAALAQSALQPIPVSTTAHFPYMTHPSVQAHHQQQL
With `CCN1/C(=C/c2ccc3cc(C)ccc3[n+]2CC)Sc2ccccc21`, the Potency was 14.1 µM (active). Regarding `CC[C@H](CO)Oc1cc(NCc2cccc(N)c2)c2ncn(C(C)C)c2c1`, the Potency is 31.6 µM (active). For the compound `Cn1c2ccccc2c(=O)c2ccc(Cl)cc21`, the Potency result is “inactive”. Then `COc1ccc2[nH]c(CN3CCN(CCC(C)C)C(CCO)C3)c(C)c2c1` (centres undefined), with “inactive”; and `COc1ccccc1Cc1c(C2CCCCC2)nc2ccc(Br)cn12`, with 17.8 µM (active); and `CC1=CC(C)(C)N2C(=O)/C(=N/c3ccc(O)cc3)c3cccc1c32`, with 31.6 µM (active). With `C=CCNC(=O)CSc1ncc2c(n1)-c1c(csc1SC)CC2`, the Potency result is “inactive”. Then `COC(=O)c1c(C(=O)OC)c2c(-c3ccccc3)cc3cccc1n32`, with “inactive”; and `Cc1cc(Cl)ccc1OCC(=O)OCC(=O)Nc1cccnc1Cl`, with “inactive”. Consider `O=C1N[C@@H](Cc2c[nH]c3ccccc23)COC(=O)[C@@H](Cc2ccc(F)cc2)C/C=C\C[C@H]1CC(=O)N(CCO)Cc1ccccc1`, for which the Potency is 35.5 µM (active).

For `CCc1nnc(NC(=O)c2sc3nc(C)cc(COC)c3c2N)s1`, the Potency entry is “inactive”.

`O=C(Nc1c(C(=O)c2ccc(F)cc2)oc2ccccc12)c1cc(-c2ccccc2)on1`: the Potency result was “inactive”.

On to `Cc1cc(Br)ccc1-n1nc(C)c(/C=N/c2cccc3nsnc23)c1O`, for which the Potency result is “inactive”.

`Cc1ccc(-c2cc(C(=O)N3CCN(c4ncccn4)CC3)c3cc(Br)ccc3n2)o1`: the Potency entry is “inactive”. On to `CCSc1nnc(NC(=O)c2ccccn2)s1`, for which the Potency is 25.1 µM (active). For `CCCCC(NC(=O)Cc1c(C)c2cc3c4c(oc3cc2oc1=O)CCCC4)C(=O)O` (centres undefined), the Potency entry was “inactive”. The value for `Cc1cc(N2CCN(C)CC2)nc2ccc(NC(=O)CCC3CCCC3)cc12` was “inactive”; that for `CC(C)c1cccc(-c2csc(C(O)c3ccc(F)c(F)c3)n2)c1` (centres undefined) was 39.8 µM (active). The value for `COc1cccc(CN(C)Cc2cc(=O)oc3cc(O)c(Cl)cc23)c1` was “inactive”; that for `COc1ccccc1C(C[N+](=O)[O-])c1c(N)n(C)c(=O)n(C)c1=O` (centres undefined) was 14.1 µM (active); that for `Cc1nc2nc(-c3ccc(Cl)cc3)cn2nc1C` was “inactive”. In the case of `Cc1cnc2c(c1)C(=O)c1ccccc1-2`, the Potency result was “inactive”. The value for `O=c1c2sccc2nc(SCc2cc(=O)n3cc(Cl)ccc3n2)n1Cc1ccccn1` was “inactive”; that for `Cc1ccc(S(=O)(=O)Nc2ccccc2/C=N/c2nc3ccccc3n2C(C)C)cc1` was “inactive”; that for `COc1ccc(N2CCN(C(=O)c3ccc(Cn4c(=S)[nH]c5ccc(N6CCOCC6)cc5c4=O)cc3)CC2)cc1` was “inactive”. Turning to `C#CCOCCOCCOCCNc1nc(N2CCN(C(=O)CCCCCCCCCCNC(=O)Cn3cc(C[C@@H](C)O)nn3)CC2)nc(N2CCN(C(=O)CCCCCCCCCCNC(=O)[C@@H]([C@H](C)CC)n3cc(CCCCCN)nn3)CC2)n1`, the Potency was 20 µM (active).

`O=S(=O)(c1ccc(S)nc1)N1CCCCC1`: the Potency entry was “inactive”. Consider `Cc1nn(CC(=O)N2CCN(c3ccc(Cl)cc3)CC2)c(=O)c2cccn12`, for which the Potency entry was “inactive”. On to `N#Cc1cc([N+](=O)[O-])c(-n2nnc3ccccc32)c([N+](=O)[O-])c1`, for which the Potency was 22.4 µM (active). Then `COc1cccc(C(=O)Nc2cccc(-c3ccc(N4CCOCC4)nn3)c2)c1OC`, with “inactive”. Then `O=c1oc2cc(O)ccc2cc1-c1ccc(F)cc1`, with “inactive”; and `Cc1ccc2nc(NCCC(=O)O)nc(-c3ccccc3)c2c1`, with “inactive”. As to `CCCCC[C@H]1CN(C2CCCCC2)C(=O)[C@@H]1CC(=O)NCc1ccccc1`, the Potency was 39.8 µM (active). Take `CC(C)c1ccc(O)c(C(=O)c2cnn(-c3ccccc3)c2)c1`: the Potency result is “inactive”. Then `c1ccc(-c2nc(CN3CCN(c4ccccn4)CC3)c[nH]2)cc1`, with “inactive”; and `CN(CC(=O)Nc1cccc(C#N)c1)Cc1ccc(Cl)cc1`, with “inactive”. Then `COCCNC(=O)c1c(N)n(/N=C/c2cccs2)c2nc3ccccc3nc12`, with “inactive”. Regarding `COc1ccc(NC(=O)C2=CN3CCS(=O)(=O)N=C3C=C2)c(OC)c1`, the Potency result was “inactive”. Then `COc1ccc(Cl)cc1-c1n[nH]c(SCC(=O)NC2CC2)n1`, with “inactive”; and `O=C(OCn1ncc(Cl)c(Cl)c1=O)c1ccccc1Cl`, with 15.8 µM (active); and `CC(C)NCC(O)Cn1c2c(c3ccccc31)CCc1c-2cnn1-c1ccccc1` (centres undefined), with 25.1 µM (active).

In the case of `C=C1c2ccccc2N=C(S)N1Cc1ccc2c(c1)OCO2`, the Potency entry was “inactive”. The value for `Cc1cccc(OCC(O)Cn2c(=N)n(CCN3CCCCC3)c3ccccc32)c1` (centres undefined) was 39.8 µM (active); that for `c1cn2c(NC3CCCC3)c(-c3ccc(N4CCOCC4)cc3)nc2cn1` was “inactive”; that for `O=C(c1cccs1)N1CCC(c2nc(O)c3nnn(Cc4c(Cl)cccc4Cl)c3n2)CC1` was “inactive”. Then `O=C(c1ccc(S(=O)(=O)N2CCCCC2)cc1)N1CCc2ccccc2C1`, with “inactive”; and `CC(=O)Nc1nn(CC(C)C)c2nc3ccc(C)cc3cc12`, with “inactive”.

For `Cc1ccc(-c2nc3cc(Br)cnc3nc2-c2ccc(C)cc2)cc1`, the Potency result is “inactive”.

Turning to `C/C(=N\NC(=O)c1nc2ccccn2c1C)c1ccco1`, the Potency entry was “inactive”.

As for `Nc1ccc2nc(-c3ccccc3)cnc2c1`, the Potency entry was “inactive”. Then `N=C1c2c(cc(O)n3c2nc2ccccc23)CN1CCN1CCOCC1`, with “inactive”; and `Nc1ccc2nc(-c3ccccc3)c(-c3ccccc3)nc2c1`, with “inactive”. The value for `O=C(COC(=O)CCSc1ccccc1Cl)NCc1ccco1` was “inactive”; that for `O=C(NNc1c2ccccc2nc2ccccc12)c1ccccc1O` was 35.5 µM (active).

With `CCc1cc(=O)oc2c(CNCc3ccccc3F)c(O)c(Cl)cc12`, the Potency result is “inactive”.

With `O=C(CCN1CCc2ccccc2C(O)(c2ccccc2)C1)c1ccc2c(c1)OCCO2` (centres undefined), the Potency is 39.8 µM (active).

Take `O=C(NCc1ccccc1)c1cccc2c1C(=O)c1ccc(/C=C/c3ccccc3)cc1S2(=O)=O`: the Potency result was “inactive”. Then `Cc1ccc(NC(=O)C(Nc2cccc(C)c2)c2ccccc2)cc1` (centres undefined), with “inactive”; and `Cc1ccccc1N1CC(c2nc3ccccc3n2CCC2CCCCC2)CC1=O` (centres undefined), with 35.5 µM (active); and `COc1ccc2c(C#N)c3ccccn3c2c1`, with “inactive”. The value for `CC(C)N1CCc2c(sc(NC(=O)Cc3ccccc3)c2C#N)C1` was “inactive”.

With `O=S(=O)(Nc1cccc(Cl)c1)c1ccc2[nH]c3c(c2c1)CCCCCC3`, the Potency is 31.6 µM (active).

Take `NC(Cc1ccccc1)c1csc(Nc2nncc3ccccc23)n1` (centres undefined): the Potency result was “inactive”. The value for `COc1ccccc1NCC(=O)N/N=C/c1sccc1C` was “inactive”; that for `CCc1nc2ccc(C(=O)Nc3ccc(Cl)c(Cl)c3)cn2c1N(C)Cc1ccc(OC)cc1` was 20 µM (active); that for `CC(C)c1ccc(NC(=O)Nc2nc(C(N)c3ccccc3)cs2)cc1` (centres undefined) was 28.2 µM (active).

Turning to `Cc1ccc(N2CCN(S(=O)(=O)c3nnc(NC(=O)c4ccco4)s3)CC2)cc1`, the Potency result is “inactive”. Then `CNC(=O)/C(C#N)=C/c1ccc(-c2ccc(Cl)cc2)o1`, with “inactive”. As to `CCC/C=C/c1ccc(CN2C(C(C)C)C(=O)N(Cc3cn(CCC4OCCCO4)nn3)CCS2(=O)=O)cc1` (centres undefined), the Potency was 22.4 µM (active).
